Screening data deposited in PubChem by National Center for Advancing Translational Sciences (NCATS).
MARV entry inh = qHTS for Inhibitors of binding or entry into cells for Marburg Virus. Marburg virus pseudotype entry/binding inhibition, cell-based. Potency, µM (doses to about 49.2 µM), most hits filed as inhibitors. 18,000 compounds, 6.5% hits. AID 720532, 2013
Lassa entry = qHTS for Inhibitors of binding or entry into cells for Lassa Virus; Lassa virus pseudotyped entry inhibition, cell-based qHTS; Potency, µM (highest dose often 49.2 µM), usual class: inhibitors; 18,000 compounds, 4.1% hits
Of the large screens only hits and unclear results are named; the others gave an inactive call; ! = not confirmed by another sample. In the library only some 8% were active in any assay of this set; here they are far more common. The call rests on the fitted dose curve; tested in HEK293 cells.

CC(=O)OC1CC[C@]2(C)C(CCC3C2CC[C@]2(C)C(C4=CC(=O)OC4)C(OC(C)=O)CC32O)C1 (some centres not stated)	MARV entry inh 0.71µM, Lassa entry 1.4µM
COc1ccc2c(c1)[C@@]13CCCCC1[C@@H](C2)N(C)CC3 (some centres not stated)	MARV entry inh 8.9µM, Lassa entry inconclusive
CC(=O)OC[C@H]1O[C@H](C#Cc2ccc(F)cc2F)C=C[C@H]1OC(C)=O	none
Cc1nnc(-c2ccc(C)c(-c3ccc(C(=O)NCc4ccc(Cl)cc4)cc3)c2)o1	MARV entry inh 2.8µM (no result: Lassa entry)
C=C[C@]1(C)C[C@@H](OC(=O)CSCCN(CC)CC)[C@]2(C)[C@H](C)CC[C@]3(CCC(=O)[C@H]32)[C@@H](C)[C@@H]1O	MARV entry inh inconclusive
C=CCNC1=C2C[C@@H](C)C[C@H](OC)[C@H](O)[C@@H](C)/C=C(\C)[C@H](OC(N)=O)[C@@H](OC)/C=C/C=C(\C)C(=O)NC(=CC1=O)C2=O	MARV entry inh 1.8µM, Lassa entry 2.2µM
CS(=O)(=O)Nc1cccc(-c2ccc3c(NC(=O)C4CC4)n[nH]c3c2)c1	MARV entry inh 3.5µM (no result: Lassa entry)
CC(C)=CCN1C(=O)[C@]2(O[C@H](COc3ccccc3)CC3=C2CCC3)c2ccccc21	none
C=C(C)C(O)C=Cc1ccc(Br)cc1 (configuration not stated)	MARV entry inh inconclusive
CC[C@H](C)[C@H](NC(=O)[C@H](Cc1ccc(O)cc1)NC(=O)[C@@H]1CCCN1C(=O)[C@@H](NC(=O)[C@@H](N)CCCCN)[C@@H](C)CC)C(=O)N[C@@H](CC(C)C)C(=O)O	none
O=C(O)[C@@H](O)[C@H](O)[C@H](O)[C@@H](O)C(=O)O	none
C[C@@H]1CC[C@H]2C(=O)O[C@@H](Cc3ccccc3)CN2[C@@H]1c1ccc(Br)cc1	none
CC[C@]1(O)CC(O[C@@H]2CC(N(C)C)C(O)C(C)O2)c2c(cc3c(c2O)C(=O)c2c(O)ccc(O)c2C3=O)C1C(=O)OC (some centres not stated)	MARV entry inh inconclusive
CCOC(=O)CN1C(=O)NC(c2cccc(F)c2)C(C(C)=O)=C1C (configuration not stated)	none
CC(C)=CCCC1(C)C=Cc2c(O)c3c(c(CC=C(C)C)c2O1)OC12C(=CC4CC1C(C)(C)OC2(C/C=C(/C)C(=O)O)C4=O)C3=O (configuration not stated)	MARV entry inh 2.8µM, Lassa entry 5µM
C[N+]1(C)CCC(OC(=O)C(O)(c2ccccc2)C2CCCC2)C1 (configuration not stated)	Lassa entry inconclusive
COC(=O)/C=C\C(=O)N[C@@H]1CC[C@@]2(O)[C@H]3Cc4ccc(O)c5c4[C@@]2(CCN3CC2CC2)[C@@H]1O5	MARV entry inh 28µM, Lassa entry inconclusive
CC(C)=CCCC1(C)C=Cc2c(O)c3c(c(CC=C(C)C)c2O1)OC12C(=CC4CC1C(C)(C)OC2(C/C=C(/C)C(=O)O)C4O)C3=O (configuration not stated)	MARV entry inh 3.5µM, Lassa entry 4.5µM
O=C(CCC1CCN(Cc2ccccc2)CC1)c1ccc2c(c1)NCCCC2	MARV entry inh 14µM, Lassa entry inconclusive
C=C1C(=O)OC2CC1C(OC(C)=O)CC(C)=CCCC(C)=CCC[C@@]2(C)O (some centres not stated)	MARV entry inh 16µM, Lassa entry 11µM
C=C=CCCN1C(=O)NC(c2ccccc2)C(C(=O)OC)=C1C (configuration not stated)	none
COc1cccc([C@@H]2Oc3ccc(Br)cc3C[C@@H]2OC(=O)N[S+](=O)([O-])c2ccc(C)cc2)c1	none
COc1cc(OC)c([C@@H]2O[C@H](CO)[C@@H](O)[C@H](O)[C@@H]2O)c(OC)c1	none
C[C@@]12C(=O)OC(=O)[C@@]1(C)[C@@H]1CC[C@@H]2O1	none
Cc1ccccc1CN1[C@@H](CC(C)C)COc2c(Cl)cccc2S1(=O)=O	none
COC(=O)C1=C(C)NC(C)=C(C(=O)OC(C)(C)CN(C)CCC(c2ccccc2)c2ccccc2)C1c1cccc([N+](=O)[O-])c1 (configuration not stated)	MARV entry inh inconclusive, Lassa entry 13µM
Cc1ccc(S(=O)(=O)N[C@@H](Cc2ccccc2)C(=O)CCl)cc1	MARV entry inh inconclusive, Lassa entry 35µM
COc1cc2c(cc1OC)[C@@H]1O[C@](c3ccsc3)(C2)Oc2cc(C)n(Cc3ccccc3)c(=O)c21	MARV entry inh inconclusive
COC(=O)C1=C(C)N(Cc2ccccc2)C(=NCc2ccc(OC)cc2)NC1c1ccccc1 (configuration not stated)	none
CC[C@H]1OC(c2ccccc2)[C@H](C)[C@H]2O[C@@H]2[C@@H]1C(=O)OC (some centres not stated)	none
CCN(CC)CCOCCOC(=O)C(CC)(CC)c1ccccc1	MARV entry inh 22µM, Lassa entry inconclusive
O=S1(=O)C=CCN1	none
CC(C)=CCCC1(C)C=Cc2c(O)c3c(c(CC=C(C)C)c2O1)OC12C(=CCCC1C(C)(C)O[C@@]2(C/C=C(\C)C(=O)O)C(=O)O)C3=O (some centres not stated)	none
C[C@@H](Cc1ccccc1)Nc1ncnc2c1ncn2[C@@H]1O[C@H](CO)[C@@H](O)[C@H]1O	none
Cc1cccc(CNc2ccnc(-c3ccccc3CN(C)C)n2)c1	MARV entry inh 11µM, Lassa entry inconclusive
Fc1ccc(C(c2ccc(F)cc2)N2CCN(C/C=C\c3ccccc3)CC2)cc1	MARV entry inh 14µM, Lassa entry inconclusive
COc1cc2c(c(OC)c1)[C@H](C=Cc1ccccc1)[C@@H]([C@H](O)CO)OC2	none
C[C@@]12CCC=C[C@H]1[C@H](c1ccccc1Br)N(Cc1ccccc1)C2=O	MARV entry inh 20µM
COCCOC(=O)C1=C(C)NC(C)=C(C(=O)OC(C)C)[C@@H]1c1cccc([N+](=O)[O-])c1	none
C=CCN1C(=O)[C@]2(OCCC=C[C@H]2C)c2c(Br)cccc21	none
C[N+](C)(C)CC#CCOC(=O)Nc1cccc(Cl)c1	none
Nc1nc2c(ncn2[C@@H]2O[C@H](COP(=O)(O)OP(=O)(O)O)[C@@H](O)[C@H]2O)c(=O)[nH]1	none
CCc1cccc(N(C)C(N)=Nc2cccc3ccccc23)c1	MARV entry inh 28µM, Lassa entry inconclusive
CCC1(C2CCN(Cc3ccccn3)CC2)NC(=O)N(CC2COc3ccccc3O2)C1=O (configuration not stated)	none
C#C[C@]1(OC(C)=O)CC[C@H]2[C@@H]3CCC4=C/C(=N/O)CC[C@@H]4[C@H]3CC[C@@]21CC	Lassa entry 28.2µM
C[C@@H]1C[C@H]2[C@@H]3CCC4=CC(=O)C=C[C@]4(C)[C@@]3(F)[C@@H](O)C[C@]2(C)[C@@]1(O)C(=O)COC(=O)c1cccc(S(=O)(=O)O)c1	none
CN[C@@H](C)Cc1ccccc1	none
CCC(N)C(O)c1ccc(O)c(O)c1 (configuration not stated)	none
CCCCCCCc1cc2ccccc2c2c(C(C)=O)c(-c3ccccc3)c(C(=O)OC)n12	none
O=C(NN=C1C[C@@H](O)[C@H](O)[C@H]2[C@@H]3C(=O)N(Cc4ccc5c(c4)OCO5)C(=O)[C@@H]3CC[C@H]12)OCc1ccccc1	none (no result: Lassa entry)
CSC[C@H]1CN(Cc2ccccc2)C(=O)[C@H]1CC(=O)Nc1ccc(Br)cc1	none
CC(=O)OC[C@H]1O[C@@H](ON=CC[C@@H]2C=C[C@@H](OC(C)=O)[C@@H](COC(C)=O)O2)[C@@H](OC(C)=O)[C@@H](OC(C)=O)[C@@H]1OC(C)=O	none
CC[C@]1(O)CC(O[C@@H]2CC(N(C)C)C(O)C(C)O2)c2c(cc3c(c2O)C(=O)c2c(O)cccc2C3=O)C1C(=O)OC (some centres not stated)	MARV entry inh 20µM
COc1cc(Nc2ncc(-c3ccccc3)o2)cc(OC)c1	none
CCOC(=O)CN1C(=O)[C@]2(OC[C@@H]3Cc4ccccc4[C@H]3C=C2C)c2ccccc21	none
